The whole screen tested about 340,000 compounds, of which about 1,700 (0.5%) were called active. Inconclusive results (about 2%) are left out. No stated cut-off is given here; in the data, active means activity change below about -65%; inconclusive means mostly about -30% to -63%; inactive means weaker than that. What follows is part of a selection rich in actives, with near analogues and random picks from the rest.
Test system: CtBP / adenovirus E1A interaction (AlphaScreen)
Assay: qHTS Assay for Inhibitors of the CtBP/E1A Interaction
Details: AlphaScreen GST-E1A/His-CtBP binding, 1536-well; stronger effect = lower value
Procedure, shortened: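 AlphaScreen with 125 nM GST-E1A and 125 nM His-CtBP (5X stocks) in Tris pH 8.0, 300 mM NaCl, BSA, Tween 20, TCEP. Compounds preincubated 2 h at 37 deg C, then glutathione donor/nickel acceptor beads added for 1 h at 37 deg C in dark.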
On the % scale 0 is the no-effect control and ±100 the full control effect.

Activity change, active:
Cc1cc(C(=O)N/N=C/c2cc([N+](=O)[O-])cc(C)c2O)n[nH]1 -87.9%
COc1cccc(-n2c(SCC(=O)NC3CCCCC3)nc3n[nH]c(C)c3c2=N)c1 -66.5%
Cc1n[nH]c(=O)nc1N/N=C/c1cccs1 -89.5%
O=C(CN1C(=O)C2C3C=CC(C3)C2C1=O)Nc1nc(-c2ccccn2)cs1 (stereo unspecified) -80.4%
COc1ccc(Cc2nnc(N/N=C/c3ccccc3O)[nH]c2=O)cc1OC -73.4%
COc1c(O)ccc2c1CN1CCc3cc4c(cc3C1C2)OCO4 (stereo unspecified) -66.6%
O=C(OCC(=O)N1CCCCCC1)c1cnc(Cl)c(Cl)c1 -78.7%
CCOC(=O)N1CCN(C(c2cccnc2)c2ccc3cccnc3c2O)CC1 (stereo unspecified) -91.9%
COc1ccc(CCn2c(=N)c(C(=O)NCc3ccco3)cc3c(=O)n4cccc(C)c4nc32)cc1 -81.7%
Cc1c2cnn(CC(=O)NCc3ccccn3)c(=O)c2c(C)n1Cc1ccc(Cl)cc1 -67.4%
CCOC(=O)c1nc(Nc2ccc(C(=O)OC)cc2)c2ccccc2n1 -86.6%
CCN1CCN(C(c2cccnc2)c2cc(Cl)c3cccnc3c2O)CC1 (stereo unspecified) -99.3%

Activity change, inactive:
COc1cccc(/C=N/Nc2ccc(S(=O)(=O)Nc3ccccc3C(=O)O)cc2[N+](=O)[O-])c1O -15.4%
O=C(Nc1ccc2c(c1)OCCO2)C(C1CC1)N1CCC(Cc2ccccc2)CC1 (stereo unspecified) -10.3%
Cc1ccccc1OCCC(=O)Nc1c(C)n(C)n(-c2ccccc2)c1=O -0.0402%
Cc1ccc(S(=O)(=O)CC(=O)Nc2c(C)n(C)n(-c3ccccc3)c2=O)cc1 -13.1%
CN(C)S(=O)(=O)c1ccc(Cl)c(NC(=O)COC(=O)CC(NC(N)=O)c2ccc(Cl)cc2)c1 (stereo unspecified) -6.53%
Cc1ccc(OCCOCCOc2ccc(Br)cc2/C=N\NC(=O)c2ccncc2)cc1 -10.2%
COc1ccc(CC(=O)Nc2ccccc2NC(=O)c2ccco2)cc1OC 5.07%
OCc1ccc(OCCCOc2cccc3cccnc23)cc1 -7.66%
O=c1[nH]c(NCCO)nnc1Cc1ccc(Cl)cc1 0.739%
COc1cccc(OCc2cc(/C=N/NC(=O)c3nc(Cl)c(Cl)c(N)c3Cl)ccc2OC)c1 7.69%
COC(=O)c1ccccc1N=NNc1ccc([N+](=O)[O-])cc1 -2.76%
O=C1[C@H]2[C@@H](c3ccc(C(F)(F)F)cc3)N[C@]3(CCCN(Cc4ccc(Cl)cc4)C3=O)[C@H]2C(=O)N1Cc1ccccc1 5.38%
CC(C)c1cc(CN2CCOCC2)cc(C(C)C)c1O 4.14%
O=S(=O)(c1cccc(C(F)(F)F)c1)N1c2ccccc2-n2cccc2C1c1cccnc1 (stereo unspecified) 1.4%
CN[C@H]1C[C@H]2c3cc(Oc4ccccc4C)ccc3CCN2C(=O)[C@H]1[C@H](C)O -12.1%
COc1ccc(C(=O)N2CCCCC2c2cc(C(=O)Nc3ccc(F)c(Cl)c3)no2)cc1 (stereo unspecified) -5.81%
C[C@@H]1CN([C@H](C)CO)C(=O)c2cc(Br)cnc2O[C@@H]1CN(C)Cc1cncnc1 -16.6%
CC(=O)Nc1cccc(-c2ccnc3c2CC(C)(C(=O)NCc2ccccc2)O3)c1 (stereo unspecified) 0.959%
CCN(CC)C(=O)CSc1nc2ccccc2o1 4.11%
CCOC(=O)N1CCN(C(=O)C[C@@H]2C[C@@]3(C(=O)OC)CCCCC=C3N(CCC3=CCCCC3)C2=O)CC1 -2.03%
CC(C)n1ncc2c(C(=O)N3CCN(Cc4cccs4)CC3)cc(C3CC3)nc21 -9.59%
Cc1ccc(-c2cnc(C(O)c3cccc(C)c3C)[nH]2)cc1 (stereo unspecified) -4.55%
COc1ccc(C(C)(C)C)cc1NC(=O)CN(C)C1=NS(=O)(=O)c2ccccc21 2.94%
Cc1ccc(NC(=O)/C(=C/c2ccc([N+](=O)[O-])cc2)NC(=O)c2ccccc2)cc1 4.11%
C/C(=N\NC(=O)c1ccoc1C)c1ccccc1O -25.9%
Cc1nc2c(OCc3ccc(Cl)cc3)cccn2c1N(C)Cc1cccs1 -7.51%
Cc1ccc(S(=O)(=O)NC2CCCCCC2)cc1 10.7%
CCc1ccc(/C=N/NC(=O)c2nnn(-c3nonc3N)c2CN2CCc3ccccc32)cc1 -23.8%
Oc1ccc(-c2nc3ccccc3nc2-c2ccc(O)cc2O)c(O)c1 -12.2%
COc1cccc(-c2cnc3c(NC(C)=O)cc(-c4cc(F)ccc4OC)cn23)c1 -20.8%
CCc1nc2c(OCc3ccc(Cl)cc3Cl)cccn2c1N(C)C(=O)C(C)C -14.5%
Cc1cccc(C)c1Cn1c(C)c(C(=O)NCc2cccc(Cl)c2)sc1=O -20%
COc1cccc(NC(=O)CN(C)C(=O)c2cc(Cl)nc3ccccc23)c1 -3.92%
O=C(NCCN1C(=O)C2C3C=CC(C3)C2C1=O)Nc1ccccn1 (stereo unspecified) -15.4%
O=C(NCCc1ccco1)c1nn(Cc2ccccc2)c(=O)c2ccccc12 -2.1%
Fc1cccc(Cc2c(-c3ccc(Cl)cc3)nc3ccc(Cl)cn23)c1 0%
COc1ccc(CCNS(=O)(=O)c2cccc3cccnc23)cc1OC -9.76%
CC(C)(C)OC(=O)NCCCCCNC(=O)c1nc[nH]c1C(=O)NCc1ccccc1 4.97%
Cc1ccc(S(=O)(=O)N2CCC(=O)N([C@H](COCc3ccccc3)C(C)C)CC2)cc1 3.58%
O=C(NCc1ccco1)c1cccn2c(=O)c3c4c(sc3nc12)CCCC4 -12.2%
CCCCCNC(=O)Cc1ccc(OC)cc1 12.5%
O=S1(=O)CCN(Cc2ccccc2)CC1 7.73%
CCOc1ccc(N2C(=O)CSC2=NC#N)cc1 -0.654%
CC(=O)Nc1cccc(-c2ccnc3c2CC(C)(C(=O)NCc2ccco2)O3)c1 (stereo unspecified) -10.5%

From PubChem BioAssay AID651724 (National Center for Advancing Translational Sciences (NCATS), 2012)
